Test results from ChEMBL document CHEMBL3988442, “University of Dundee, Small-Polar-MMV Screening Library” (2021).
About 950 (1.4%) of roughly 69,000 compounds showed an effect of 50% or more. The sample as a whole holds a higher share of strong results than the screen did.

The compounds below were run on Mycobacterium tuberculosis (assay: Cornell M. t heat shock assay; also: in the data most compounds retested in dose-response had high values).
Assay type: functional, organism-based
Set-up: dose or concentration left out as unconfirmed

Row | SMILES | Percent Effect [%]
1 | CCCC(O)CN1CCC(=O)N(CCOC)Cc2ccccc21 (stereo not drawn) | 30.93
2 | Cl.NC(=O)CCc1cccc(C2CCNCC2)n1 | 3.085
3 | O=C(O)c1cc(/C=C/c2cccc3ccccc23)ncn1 | -14.83
4 | CC(=O)N1CCC(c2nccnc2Nc2ncc(C)s2)CC1 | 55.53
5 | Cl.Fc1cccc(CN2CCC(c3cc4ncccc4cn3)CC2)c1F | 102.4
6 | COc1ccc(CCC2CCCCN2)cc1.Cl (stereo not drawn) | -16.14
7 | Cc1cccc(-c2ccc(C(=O)N3CCN(C(C)C)CC3)c(=O)[nH]2)c1 | 7.848
8 | COc1c(CNC(c2ccccc2F)c2nccn2C)c(C)nn1C (stereo not drawn) | -25.27
9 | O=S(=O)(c1ccccc1)N1C(CN2CCOCC2)[C@]2(O)CC[C@H]1CC2 (stereo partly drawn) | -28.69
10 | CCN(C)C(=O)c1cnc(-c2noc3cc(N4CCCCC4)ccc23)s1 | 85.74
11 | CCCC(O)CN1CCC(=O)N(CCOC)Cc2cc3c(cc21)OCO3 (stereo not drawn) | 26.79
12 | Cc1c(NCc2ccc(C#N)cc2)cccc1S(=O)(=O)NC1CC1 | 50.41
13 | CC(c1cccc(-c2ncccc2C#N)c1)N(C)C (stereo not drawn) | 73.93
14 | COCC1CN(Cc2cnn(C)c2)Cc2nn(C)cc21.O=C(O)C(F)(F)F (stereo not drawn) | -8.537
15 | O=C(N1CCCC1)N1CCC2(CC1)CN(c1cccnc1)C(=O)CO2.O=C(O)C(F)(F)F | -4.597
16 | Cc1ccc(C(=O)N2CCC3(CC2)CC(N2CCOCC2)C3)cc1.O=C(O)C(F)(F)F | 4.537
17 | CC(Cn1cccn1)NCc1nc(-c2cccs2)no1 (stereo not drawn) | 22.29
18 | CN(Cc1cccc(F)c1)C(=O)CS(=O)(=O)Cc1ccc(Cl)c(Cl)c1 | 52.33
19 | CCOCCCn1c(NC(=O)c2cnn(C)c2)nc2ccccc21 | 44.67
20 | Cc1ccc(CN2CCC3(CC2)CN(c2cnn(C)c2)C(=O)CO3)o1.O=C(O)C(F)(F)F | -7.35
21 | Cc1nn(C)c(C)c1S(=O)(=O)N1C[C@@H]2C[C@@H](C)O[C@@H]2C1.O=C(O)C(F)(F)F | 3.558
22 | CC(C)Oc1ncnc2c1CCN(Cc1cccs1)CC2 | 17.98
23 | Nc1ncccc1CN1C[C@@H]2CC[C@H](C1)N(CC1CC1)C2=O | -11.72
24 | Cl.O[C@@H]1CN(Cc2cccc(F)c2)CC[C@H]1NCc1ccccn1 | 14.29
25 | O=C(N[C@H]1CCCC[C@@H]1O)c1ccc2nc(-c3ccccc3)[nH]c2c1 | 0.8647

Row | SMILES | Percent Effect [%]
26 | O=S(=O)(CCO)CCc1ccccc1Cl | 17.45
27 | CS(=O)(=O)N[C@H]1CCO[C@]2(CCN(C(=O)c3ccccn3)C2)C1.O=C(O)C(F)(F)F | 72.36
28 | Cc1ccn(-c2ccccc2NCc2ccccn2)n1 | 31.75
29 | CC(C)NC(=O)C1(CC2CC(c3ccc(F)cc3)=NO2)CCNCC1.O=C(O)CC(O)(CC(=O)O)C(=O)O (stereo not drawn) | -19.28
30 | Cn1ncc2c(NCCC34CCCN3CCC4)nc(C3CCCC3)nc21 | 90.62
31 | CS(=O)(=O)NCc1cn2c(n1)CN(Cc1cccnc1)CC2.O=C(O)C(F)(F)F.O=C(O)C(F)(F)F | 42.6
32 | CSCC(=O)Nc1nccn1Cc1ccc(Br)cc1 | 103.2
33 | O=C(Cc1cnc(-c2c(Cl)cccc2Cl)s1)N1CCOCC1 | -11.24
34 | CC(=O)NC1CCN(c2cnc(C3CCNCC3)cn2)CC1.Cl | -24.22
35 | Cc1oncc1C(=O)NCc1cc(=O)n2c(n1)CN(C(C)C)CCC2.O=C(O)C(F)(F)F | -32.5
36 | CC(C)N1CCN(C(=O)c2csc3nc(-c4ccc(Cl)cc4)cn23)CC1 | 2.331
37 | Cc1cc(=O)n(CC(=O)Nc2ccc(Cl)cc2)nc1C | -4.62
38 | Cc1oncc1C(=O)N1CC[C@@H]2[C@@H]1CC(=O)N2Cc1cccnc1.O=C(O)C(F)(F)F | 26.27
39 | Cc1nc[nH]c1CN(Cc1ccccc1F)C1CC(C)(C)NC(C)(C)C1.O=C(O)CC(O)(CC(=O)O)C(=O)O | -2.69
40 | CCCC(=O)N1C[C@@H]2CCN(c3cnccn3)C[C@@H]2C1.O=C(O)C(F)(F)F | -8.378
41 | CN(C)C(=O)[C@H]1C[C@@H]2CCN(Cc3ccoc3)C[C@@H]2O1.O=C(O)C(F)(F)F | 36.25
42 | CCn1c(C2CCCN2Cc2noc(C(C)(C)C)n2)nc2ccccc21 (stereo not drawn) | 50.31
43 | CC(C)(CO)NCc1ccc(OCc2ccc3c(c2)OCCO3)cc1.Cl | -22.54
44 | CN(C)S(=O)(=O)NCc1cccnc1Oc1ccccc1F | 7.179
45 | O=C(O)CC(O)(CC(=O)O)C(=O)O.c1cncc(-c2nccc(CN3CCC(N4CCCCC4)CC3)n2)c1 | -13.06
46 | O=C(c1cccnc1Oc1ccc(Cl)cc1)N1CC[C@@H](O)C1 | 54.07
47 | CC(=O)Nc1nc(CN2CCCC2Cn2cncn2)cs1 (stereo not drawn) | -13
48 | O=C(O)C(F)(F)F.O=C1NCC[C@]12CN(CC1CCOCC1)C[C@H]2c1ccccc1 | -6.347
49 | CCC(C)N1CCC2(CC1)CN(c1cncnc1)C(=O)CO2.O=C(O)C(F)(F)F (stereo not drawn) | -21.63
50 | Cc1ccc(CN2CCO[C@H]3[C@H](OCc4cccnc4)CC[C@@H]32)o1.O=C(O)C(F)(F)F.O=C(O)C(F)(F)F | 17.99

Row | SMILES | Percent Effect [%]
51 | O=C(Nc1cccnc1)[C@H]1C[C@@H]2CN(C(=O)NC3CCCC3)C[C@H]1O2 | -0.1164
52 | O=C(CC1CC1)N1C[C@@H]2CCN(c3cccnc3)C[C@@H]2C1.O=C(O)C(F)(F)F | -11.14
53 | O=C(NCCCN1CCOCC1)c1ccc(-n2ccc3ccccc32)s1 | 14.99
54 | CC(C)c1nn(C)c(N(C)C)c1CNC1CCOc2c(F)cccc21.Cl (stereo not drawn) | 0.8128
55 | CCc1c(C)nc(SCc2ccccn2)[nH]c1=O | 33.29
56 | CCCOC1CCCN(c2ccnc(C(=O)NCc3ccco3)c2)C1 (stereo not drawn) | 56.57
57 | COc1ccccc1CNC(Cc1cccs1)c1nc(C)c(C)s1.Cl (stereo not drawn) | 6.532
58 | c1cnn(CCNCCCOc2ccc3c(c2)OCO3)c1 | 0.6427
59 | Cc1nc2ccccc2nc1CN1CCCC1Cn1cccn1 (stereo not drawn) | 61.51
60 | Cc1csc2c(N3CCNC(C(=O)Nc4ccc(F)cc4)C3)ncnc12 (stereo not drawn) | 27.39
61 | O=C(O)C(F)(F)F.c1cc(CN2CCO[C@H]3[C@H](OCC4CCOCC4)CC[C@@H]32)co1 | 4.016
62 | FC1(F)CCN(Cc2ccncc2)CC12CCN(c1cccnc1)C2.O=C(O)C(F)(F)F.O=C(O)C(F)(F)F.O=C(O)C(F)(F)F (stereo not drawn) | -5.593
63 | COc1cccc(CN2CCCC2c2ccc[nH]2)c1 (stereo not drawn) | -7.682
64 | Cc1ccsc1CN(Cc1cccnc1)C1CC(C)(C)NC(C)(C)C1.O=C(O)CC(O)(CC(=O)O)C(=O)O | -32.2
65 | CCN(Cc1noc(C)n1)C(=O)CC1C(=O)NCCN1CC(C)(C)C (stereo not drawn) | -17.37
66 | Cc1ccc(Cl)cc1N1CCC(CNC(=O)CC(F)(F)F)C1 (stereo not drawn) | 28.09
67 | CCOCCCn1c(NC(=O)c2cnc(C)s2)nc2ccccc21 | -7.023
68 | Cc1cnc(Nc2cccc(C3CCCN3Cc3cn(C)nc3C)n2)s1 (stereo not drawn) | 104.4
69 | CCS(=O)(=O)N1CC(=O)N(Cc2ccccc2OC)CC(O)C1 (stereo not drawn) | 62.67
70 | c1cnn(CC2CN(c3ncnc4ccsc34)CCO2)c1 (stereo not drawn) | 105.5
71 | O=C1CCC(=O)N1CCn1nnc(-c2cccc(Cl)c2)n1 | -24.84
72 | O=C(N[C@@H]1CN(Cc2c[nH]nc2-c2ccccc2)C[C@H]1O)c1cc[nH]n1 | 1.707
73 | Cc1nccn1CCCn1cncc1-c1ccc2c(c1)CC(C)N2C.Cl (stereo not drawn) | 48.58
74 | COc1cccc(OC)c1CNC(Cc1ccsc1)c1ccc(C)cn1 (stereo not drawn) | 103.5
75 | CC[C@@H]1N(Cc2cccnc2)CCC[C@]12CCC(=O)N2C.O=C(O)C(F)(F)F.O=C(O)C(F)(F)F | -6.56

Row | SMILES | Percent Effect [%]
76 | CC(C)NC(=O)CC1COC2(CCN(Cc3cccnc3)CC2)C1.O=C(O)C(F)(F)F.O=C(O)C(F)(F)F (stereo not drawn) | -3.493
77 | COCCCNC(=O)CN(C)C(=O)c1cc(Cl)ccc1O | 100.8
78 | CN1Cc2cc(F)ccc2N(CC(O)C(F)(F)F)CCC1=O (stereo not drawn) | 54.29
79 | O=C(O)C(F)(F)F.O=C(O)C(F)(F)F.c1cncc(-c2ccc3c(c2)CCC32CCN(Cc3ccco3)CC2)c1 | 104
80 | CO[C@H]1CCN(C(=O)c2ccsc2)[C@@H]2CN(CC3CC3)C[C@H]12.O=C(O)C(F)(F)F | -4.831
81 | Cc1ccc(CN2Cc3ccccc3O[C@]3(CC[C@H](CO)CC3)C2)s1.Cl | -7.456
82 | COCCNC(=O)CCc1c(C)nn(-c2nc(C)c(C)c(=O)[nH]2)c1C | 37.18
83 | Cc1ccc(CN2CCC3(C2)C(=O)N(CC2CC2)c2ccccc23)s1.O=C(O)C(F)(F)F (stereo not drawn) | 22.05
84 | COCCNC(=O)[C@@]12CCO[C@@H]1CCN(Cc1cc(C)on1)C2.O=C(O)C(F)(F)F | -5.953
85 | CC(C)C(=O)N1CCN(C(=O)c2cc(C(C)C)on2)[C@H]2CS(=O)(=O)C[C@H]21 | -10.22
86 | COCCCN(Cc1ccccn1)Cc1ccnn1C1CCCCO1.O=C(O)CC(O)(CC(=O)O)C(=O)O (stereo not drawn) | -20.24
87 | CC(=O)N1N=C(c2ccccc2)OC1C(=O)NCC(=O)OC(C)(C)C (stereo not drawn) | 21.44
88 | O=C(O)C(F)(F)F.O=C(O)C(F)(F)F.O=C1CC2(CCN(Cc3ccncc3)C2)CN1c1ccc2c(c1)OCO2 (stereo not drawn) | -29.31
89 | Cc1noc(C)c1CN1CCO[C@H]2CN(C(=O)N3CCCC3)C[C@H]21.O=C(O)C(F)(F)F | -20.16
90 | CC(c1ccccn1)N(C)Cc1cccc(C(=O)Nc2nccn2C)c1 (stereo not drawn) | 74
91 | COc1nc2c(cc1C(=O)N(C)Cc1[nH]nc3c1CCC3)CCC2 | 0.3103
92 | CCCC(O)CN1CCC(=O)N(Cc2ccccc2)Cc2ccccc21 (stereo not drawn) | 5.738
93 | COCCCN(CCOC)Cc1nc2c(cnn2C)c(=O)[nH]1 | 18.48
94 | CCc1noc(CS(=O)(=O)Cc2ccccc2C)n1 | 31.56
95 | CC/N=c1\nc(NCC)nc2n1C(O)(Nc1cccc(Cl)c1Cl)CS2 (stereo not drawn) | 0.756
96 | CCOc1ccc(Br)cc1C1CCCCN1.Cl (stereo not drawn) | 18.96
97 | Cc1cc(N2CCCC2Cn2nc(C)cc2C)n2ncnc2n1 (stereo not drawn) | 11.78
98 | CCc1ccc(CN2CCCn3c(nc(Cn4ccnc4)cc3=O)C2)o1.O=C(O)C(F)(F)F.O=C(O)C(F)(F)F | -19.48
